An excerpt weighted towards active compounds, which were near 6.3% of everything screened.
VP16 counter: VP16 counterscreen qHTS for inhibitors of ROR gamma transcriptional activity. Drosophila S2 Gal4-VP16 UAS-luciferase, luminescence, 20 h. Potency, µM (top dose mostly 53.6 µM), without a hit: at the top dose activity, negative = inhibition, most hits filed as inhibitors. actives 3.5% (n = 310,000). AID 2546, 2010;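 also: Gal4-VP16 expression switched on by copper sulfate through the metallothionein promoter; % is scaled to controls: 0 for no effect and ±100 for the full control effect; nearly all actives have a fitted effect of over 50% in size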
ATXN viability: Viability Counterscreen for Primary qHTS for Inhibitors of ATXN expression. S2 cells (HEK-293 line with an ATXN2-luciferase reporter) viability, CellTiter-Fluor protease fluorescence, 24 h. Potency, µM (top dose mostly 56.7 µM), hits mostly cytotoxic. actives 0.49% (n = 400,000). AID 651635, 2014; also: nearly all actives have a fitted effect of over 40% in size
ATXN2 expr inh: Primary qHTS for Inhibitors of ATXN expression; HEK-293 ATXN2-luciferase reporter, luminescence, 24 h; Potency, µM (titrated, usually from 57 µM), inactives show at the top dose activity change, negative = inhibition, actives largely listed as inhibitors; actives 0.72% (n = 360,000); AID 1745845, 2022; also: % is scaled to controls: 0 for no effect and ±100 for the full control effect; nearly all actives have a fitted effect of over 55% in size
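ATXN2-luciferase reporter cells (luciferase flanked by upstream and downstream ATXN2 gene portions) were treated 24 h at 37 °C with compounds at up to 57 uM. SteadyGlo luminescence gave expression; GF-AFC fluorescence gave viability.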
HepG2 viability: qHTS for Inhibitors of TGF-b: Cytotox Counterscreen; HepG2 CAGA-GFP viability, ATP luminescence, 18 h; Potency, µM (doses to about 46.1 µM), for inactives: at the highest dose activity change, negative = cytotoxicity, hits mostly cytotoxic; actives 0.76% (n = 410,000); AID 588856, 2011
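HepG2 CAGA-GFP cells (1000/well, DMEM with 1% FBS) received compound, then TGF-beta at 500 pg/mL final, and were incubated 18 hours at 37 degrees C. Viability was read by CellTiter-Glo luminescence. Media-only wells were set as complete cell-killing and DMSO as no toxicity.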
RORg inh: qHTS for inhibitors of ROR gamma transcriptional activity; Nuclear receptor ROR-gamma (Mus musculus), P51450; Drosophila S2 Gal4-RORgamma UAS-luciferase reporter, 20 h; Potency, µM (top dose mostly 53.6 µM), without a hit: at the top dose activity change, negative = inhibition, actives largely listed as inhibitors; actives 5.4% (n = 310,000); AID 2551, 2010; also: % is scaled to controls: 0 for no effect and ±100 for the full control effect; nearly all actives have a fitted effect of over 60% in size
Target sequence (P51450 whole entry, looked up, the tested form may be a part): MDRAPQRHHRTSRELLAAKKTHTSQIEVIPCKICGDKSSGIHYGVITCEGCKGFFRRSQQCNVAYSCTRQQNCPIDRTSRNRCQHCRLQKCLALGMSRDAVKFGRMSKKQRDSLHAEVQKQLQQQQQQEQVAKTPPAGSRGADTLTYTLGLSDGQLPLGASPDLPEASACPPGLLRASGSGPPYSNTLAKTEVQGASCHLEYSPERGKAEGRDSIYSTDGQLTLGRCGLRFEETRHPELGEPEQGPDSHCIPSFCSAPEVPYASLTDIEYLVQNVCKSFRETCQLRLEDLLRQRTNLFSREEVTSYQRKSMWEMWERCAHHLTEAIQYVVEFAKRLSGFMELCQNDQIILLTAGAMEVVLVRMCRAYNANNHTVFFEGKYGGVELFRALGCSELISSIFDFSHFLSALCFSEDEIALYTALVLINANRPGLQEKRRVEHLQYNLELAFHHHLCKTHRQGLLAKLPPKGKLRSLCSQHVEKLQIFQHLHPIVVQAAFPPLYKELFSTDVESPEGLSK
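Compounds are pin-transferred onto Drosophila Schneider cells expressing a copper-inducible Gal4–ROR gamma transactivation domain fusion. After 1 hr, copper sulfate is added to 700 uM final; luciferase is read 20 hr later.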
TGFb SMAD3 inh: qHTS for Inhibitors of TGF-b. HepG2 CAGA-GFP TGF-b/SMAD3 reporter, GFP fluorescence, 18 h; TGF-beta stimulated, 500 pg/mL final. Potency, µM (top dose mostly 46.1 µM), for inactives: at the top dose activity, negative = inhibition, most hits filed as inhibitors. actives 1.2% (n = 410,000). AID 588855, 2011; also: % is scaled to controls: 0 for no effect and ±100 for the full control effect; nearly all actives have a fitted effect of over 65% in size
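HEPG2 CAGA-GFP reporter cells (1000/well, DMEM with 1% FBS) received compounds, then recombinant TGF-beta at 500 pg/mL final for 18 hours at 37 degrees C. Per-cell GFP summed per well was normalised to unstimulated and stimulated DMSO controls before curve fitting.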
* hit, by the source's call; i = inactive; ? = inconclusive; nt = no result shown; [ ] = dose if it differs, or a comment. Calls follow the shape of the dose curve; as a rule, active = well fitted curve in the direction sought with a large enough effect; inconclusive = small, poorly fitted or top-dose-only effect, or another doubt; inactive = no such curve, though single readings can be large; an effect the other way counts as inactive or inconclusive. Potency is read from the fitted curve at half-maximal effect.

SMILES	VP16 counter	ATXN viability	ATXN2 expr inh	HepG2 viability	RORg inh	TGFb SMAD3 inh
Cc1cc(C)nc(S[C@H]2C[C@@H](C(=O)N3CCN(c4ccccc4F)CC3)N(Cc3ccccc3C(F)(F)F)C2)n1	nt	i	nt	nt	nt	nt
Cc1ccc(S(=O)(=O)N2CCN(c3ncnc4sccc34)CC2)cc1C	nt	i	?	-3%	nt	?
COc1cc(-c2cc3nc(NCc4cccs4)ccn3n2)cc(OC)c1OC	nt	?	?	-2%	nt	33%
COc1cc(C(=O)N/N=C/c2cc([N+](=O)[O-])cs2)cc(OC)c1OC	?	i	1%	-5%	4µM*	-23%
COc1ccccc1CNc1nc(NC(C)C)nc2cc(-c3ccccc3)sc12	nt	14µM*	20µM*	13µM*	nt	?
CCn1cc(/C=N/NC(=O)c2ccc(C#N)cc2F)c2ccccc21	10µM*	i	-9%	-2%	-140%	-19%
CCOc1ccc2nc(Cl)c(C3CC(c4ccccc4)=NN3C(=O)CCC(=O)O)cc2c1 (configuration not stated)	nt	i	15%	-5%	nt	10%
S=c1[nH]nc(C2CCCCC2)n1/N=C/c1cccc(Cl)c1Cl	5µM*	?	-8%	-41%	3.5µM*	?
COc1cccc(-c2c(C(=O)N/N=C/c3sccc3C)nnn2-c2nonc2N)c1	22µM*	?	8%	-36%	8.9µM*	?
Cc1nn(Cc2c(F)c(F)c(F)c(F)c2F)c(C)c1NC(=O)c1ccc(COc2ccc(Cl)cc2Cl)o1	-4%	i	20µM*	-5%	?	?
Cc1cc(C)nc(N/N=C/c2cc3c(cc2[N+](=O)[O-])OCO3)n1	-2%	i	-32%	12%	31%	4%
CCOC(=O)c1ccc(CN2CCCC(C)(C(=O)NCCOC)C2)cc1 (configuration not stated)	nt	i	6%	-24%	nt	-1%
Cc1ccsc1/C=N/NC(=O)c1ccc2ccccc2c1	5.6µM*	i	28%	-1%	3.2µM*	-5%
Cc1ccc(Cn2cc(/C=N/Nc3ccc([N+](=O)[O-])cn3)c3ccccc32)cc1	7.9µM*	i	-15%	-33%	11µM*	4.5µM*
COc1ccc(N=c2scc(-c3ccc(S(=O)(=O)N4CCOCC4)cc3)n2CCCO)cc1	5.6µM*	nt	nt	nt	?	nt
O=C1CCN(Cc2cccn2-c2ccccn2)CCN1Cc1ccccc1C(F)(F)F	nt	i	nt	nt	nt	nt
COc1ccc(N2C(C)=CS/C2=C(/C#N)c2nnc(N3CCOCC3)n2-c2ccccc2)cc1	0%	i	6%	-7%	13µM*	-5%
CNC(=O)/C(C#N)=C/c1cn(CC(=O)OC)c2ccccc12	0%	i	-31%	-27%	-3%	?
COc1ccc(C(=O)Sc2nncc3ccccc23)cc1	?	i	-4%	1%	11µM*	-1%
S=c1[nH]nc(-c2ccccc2)n1Cc1ccccc1	14µM*	i	-2%	7%	2.5µM*	-7%
CCCCCCCCCCCCCCCC[N+](C)(C)CC	-23%	18µM*	14µM*	-110%	-28%	?
CC1(Cc2ccccc2Cl)C(=O)Nc2ccc(OC(F)(F)F)cc21 (configuration not stated)	nt	?	?	-90%	nt	11µM*
COc1ccc(C(=O)COC(=O)CCS(=O)(=O)c2ccc(C)cc2)c(OC)c1	nt	i	-14%	-2%	nt	0%
C/C=C1\COC(C(=O)NCCN2CCOCC2)(C(F)(F)F)C=C1C=C(C)C (configuration not stated)	-14%	nt	nt	-12%	-30%	-31%
CCOCCCNC(=O)/C(C#N)=C/c1cc(OC)c(O)c([N+](=O)[O-])c1	-15%	?	-15%	2%	-41%	-28%
SMILES	VP16 counter	ATXN viability	ATXN2 expr inh	HepG2 viability	RORg inh	TGFb SMAD3 inh
O=C(Nn1cnnc1)c1cc(-c2ccccn2)nc2ccccc12	-12%	i	2%	-31%	-17%	-21%
CCCCN(C(=O)c1ccc(N2CCCC2=O)cc1)c1c(N)n(CCC)c(=O)[nH]c1=O	nt	i	nt	-9%	nt	3%
COc1cc2c(cc1NC(=O)COc1ccccc1OC)oc1ccccc12	6%[0.365 µM]	i	?	-2%	0%	24%
Cc1ccc(N=c2oc3cc(O)ccc3cc2C(N)=O)cc1	0.89µM*	nt	20%	-29%	0.89µM*	14%
S=c1nc(NCCc2ccccc2Cl)c2ccccc2[nH]1	6.3µM*	i	37%	-20%	1.6µM*	1%
O=C(CCS(=O)(=O)c1cc2c3c(c1)CCN3C(=O)CC2)NCc1ccc(F)cc1	nt	i	4%	-3%	nt	7%
O=C(CN(c1ccc(Cl)cc1)S(=O)(=O)c1ccc(Cl)c([N+](=O)[O-])c1)NCCc1ccc(F)cc1	7.1µM*	i	-30%	12%	7.9µM*	?
O=C(C1CCC(Cn2c(=O)[nH]c3ccccc3c2=O)CC1)N1CCN(c2ccccc2)CC1 (configuration not stated)	-8%	i	0%	-20%	18%	-13%
CCSc1n[nH]c2nc3c(c(=O)n12)C1(CCCC1)Cc1ccccc1-3	-3%	nt	0%	-7%	14µM*	-5%
N=c1ccn2c(n1)OC1C(O)[C@@H](CO)O[C@H]12 (some centres not stated)	nt	nt	nt	-13%	nt	1%
O=C(/C=C/c1ccc(O)c(O)c1)c1ccccc1O	?	?	85%	-29%	-21%	-26%
CC1=C(C(=O)N(C(C)C)C(C)C)CC(CC(=O)NCCN2CCOCC2)C(=O)N1Cc1ccccc1 (configuration not stated)	nt	i	-3%	-9%	nt	6%
Cc1cnc(NC(=O)c2cc3c(s2)CCCC3)s1	7.1µM*	i	?	-43%	2µM*	-1%
O=C(O)c1cc(N/N=C/c2ccc3c(c2)OCCO3)ccc1Cl	11µM*	i	4.5µM*	-12%	?	-10%
CCN(CC)CCCn1c(=S)[nH]c2ccc(Cl)cc2c1=O	?	i	-2%	0%	11µM*	-9%
COC(=O)c1ccc(COc2ccc(/C=C(\C#N)c3nc4ccccc4[nH]3)cc2OC)o1	-7%	i	-7%	-5%	25%	0%
Cc1ccc(NC(=S)N2CCN(C)CC2)c(C)c1	-10%	i	-2%	1%	-17%	-4%
CC(Cc1cccs1)NC(=S)Nc1ccc(Cl)cc1 (configuration not stated)	14µM*	i	-26%	-33%	7.1µM*	?
COc1ccccc1NC(=O)CC(=O)c1ccccc1	5%	i	-12%	-13%	34%	-11%
CS(=O)(=O)c1ccc2nc(NC(=O)c3ccc(NS(=O)(=O)c4ccc(F)c(F)c4)cc3)sc2c1	-26%	i	nt	-1%	?	?
